In PubChem BioAssay AID1159580 (chemical genetic matrix, 2015):
“And” between values parts separate entries of the source, which are not always exact repeats. Identical values can stand only once. Hit rate of the full screen: of about 5,500 compounds, about 2,000 (36%) were called active. Inconclusive results (about 18%) are left out. Cut-off read from the data, not from the text of the source: active = normalized growth mostly below about 0.91 (no sharp cut-off); inconclusive = no clear call, values can overlap the other calls; inactive = mostly above about 0.92. Some of the results follow.

Experiment: chemical genetic growth profiling, strain panel (AID 1159580);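 note: tested at 20 µM; growth read once vehicle control cultures reached saturation at 30 °C; 1 = growth at the plate median or of vehicle wells; lower values mean less growth of the strain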
Settings: S. cerevisiae deletion strains, growth OD

Measured: normalized growth

Cc1onc(-c2c(Cl)cccc2Cl)c1C(=O)N[C@@H]1C(=O)N2[C@@H]1SC(C)(C)[C@@H]2C(=O)O
inactive: locus YAL013W, strain DEP1, hits give low values 1.02 | locus YAL021C, strain ccr4, hits give low values 0.969 | locus YAL026C, strain drs2, hits give low values 1.02 | locus YAL030W, strain snc1, hits give low values 0.994 | locus YBL061C, strain skt5, hits give low values 0.991 | locus YBR009C, strain hhf1, hits give low values 1 | locus YBR021W, strain FUR4, hits give low values 1.03 | locus YBR023C, strain chs3, hits give low values 0.986 | locus YBR171W, strain sec66, hits give low values 0.993 | locus YBR229C, strain ROT2, hits give low values 1.01 | locus YBR231C, strain swc5, hits give low values 0.963 | locus YBR279W, strain paf1, hits give low values 0.993 | locus YCL011C, strain gbp2, hits give low values 1.01 | locus YCL016C, strain dcc1, hits give low values 1.03 | locus YCL029C, strain bik1, hits give low values 0.996 | locus YCL069W, strain vba3, hits give low values 0.995 | locus YCR088W, strain abp1, hits give low values 0.975 | locus YDL005C, strain med2, hits give low values 0.995 | locus YDL035C, strain GPR1, hits give low values 1.04 | locus YDL040C, strain nat1, hits give low values 0.988 | locus YDL074C, strain BRE1, hits give low values 1.01 | locus YDL101C, strain DUN1, hits give low values 1.01 | locus YDL134C, strain PPH21, hits give low values 1.05 | locus YDL185W, strain tfp1, hits give low values 0.991 | locus YDL192W, strain arf1, hits give low values 0.993 | locus YDR001C, strain nth1, hits give low values 0.97 | locus YDR069C, strain doa4, hits give low values 0.991 | locus YDR101C, strain arx1, hits give low values 0.994 | locus YDR137W, strain rgp1, hits give low values 0.991 | locus YDR150W, strain NUM1, hits give low values 1.02 | locus YDR159W, strain sac3, hits give low values 0.975 | locus YDR162C, strain NBP2, hits give low values 1.02 | locus YDR195W, strain ref2 0.889 | locus YDR297W, strain sur2, hits give low values 0.973 | locus YDR318W, strain mcm21, hits give low values 0.995 | locus YDR334W, strain swr1, hits give low values 0.948 | locus YDR335W, strain msn5, hits give low values 0.967 | locus YDR388W, hits give low values 1 | locus YDR392W, strain spt3, hits give low values 1.12 | locus YDR502C, strain sam2, hits give low values 0.996 | locus YEL003W, strain gim4, hits give low values 0.973 | locus YEL037C, strain rad23, hits give low values 0.995 | locus YEL061C, strain CIN8 (second series), hits give low values 0.971 | locus YEL061C, strain CIN8, hits give low values 1.01 | locus YER015W, strain faa2, hits give low values 0.991 | locus YER016W, strain bim1, hits give low values 0.997 | locus YER110C, hits give low values 0.992 | locus YER111C, strain swi4, hits give low values 0.998 | locus YER155C, strain BEM2 (second series), hits give low values 0.973 | locus YER155C, strain BEM2, hits give low values 1.01 | locus YER167W, strain BCK2, hits give low values 1.02 | locus YFR010W, strain ubp6, hits give low values 0.97 | locus YGL078C, strain dbp3, hits give low values 1 | locus YGL086W, strain mad1, hits give low values 1.01 | locus YGL167C, strain pmr1, hits give low values 0.976 | locus YGL173C, strain kem1, hits give low values 0.961 | locus YGL227W, strain vid30, hits give low values 0.981 | locus YGL240W, strain doc1, hits give low values 0.951 | locus YGL248W, strain PDE1, hits give low values 1.01 | locus YGL253W, strain hxk2, hits give low values 1.02 | locus YGR078C, strain PAC10, hits give low values 1.01 | locus YGR135W, strain pre9, hits give low values 0.976 | locus YGR229C, strain SMI1, hits give low values 1.02 | locus YGR252W, strain gcn5, hits give low values 0.946 | locus YHR013C, strain ard1, hits give low values 1.02 | locus YHR027C, strain rpn1, hits give low values 0.997 | locus YHR030C, strain SLT2, hits give low values 1.01 and 1.06 | locus YHR079C, strain IRE1 (second series), hits give low values 0.989 | locus YHR079C, strain IRE1, hits give low values 1.02 | locus YHR094C, strain hxt1, hits give low values 0.994 | locus YHR129C, strain ARP1, hits give low values 1.02 | locus YHR142W, strain chs7, hits give low values 1.02 | locus YHR200W, strain rpn10, hits give low values 0.991 | locus YIL066C, strain RNR3, hits give low values 1.02 | locus YIL073C, strain SPO22, hits give low values 0.988 | locus YIL125W, strain kgd1, hits give low values 0.998 | locus YIR030C, strain dcg1, hits give low values 1.01 | locus YJL092W, strain hpr5, hits give low values 0.99 | locus YJL095W, strain BCK1 (second series), hits give low values 0.983 | locus YJL095W, strain BCK1, hits give low values 1 and 1.04 | locus YJL115W, strain asf1, hits give low values 0.979 | locus YJL129C, strain trk1, hits give low values 0.972 | locus YJL134W, strain LCB3, hits give low values 1.01 | locus YJL154C, strain vps35, hits give low values 0.978 | locus YJL164C, strain tpk1, hits give low values 1.02 | locus YJL166W, strain qcr8, hits give low values 0.957 | locus YJL168C, strain set2, hits give low values 0.988 | locus YJL187C, strain SWE1 (second series), hits give low values 1.01 | locus YJL187C, strain SWE1, hits give low values 0.987 | locus YJR043C, strain POL32, hits give low values 1.04
